# Records with an inconclusive call do not appear. Activity calls are given as the source filed them. The calls were made as follows: active = hit-call score of the fitted dose curve at least 0.9, where 1 is the maximum; inconclusive = response in the unintended direction; inactive = score below 0.9.
# Experiments:
# [1] = biological target: Cytochrome P450 2C19 (Homo sapiens) (UniProt P33261); test: NVS_ADME_hCYP2C19: NovaScreen (NVS) CYP450-related Enzyme Activity (ADME) Assay for human CYP2C19 (AID 2283113)
# How it was run: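 Biochemical CYP2C19 inhibition screen: insect-cell recombinant protein plus fluorescent substrate, 1 h, fluorescence intensity. Acetonitrile defined baseline activity. Single 10 uM concentration in duplicate, with concentration-response follow-up for actives.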
# [2] = biological target: human Caspase 5 (CASP5), CASP5 (gene 838) (UniProt P51878); test: NVS_ENZ_hCASP5: NovaScreen (NVS) Enzymatic Assay for human Caspase 5 (CASP5) (AID 2283137)
# How it was run: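 Fluorescent substrate readout of CASP5 activity (loss-of-signal), measured 2 h post-dose. Protein expressed in E. coli. Primary screen duplicate at 25 uM; actives meeting threshold (e.g., 30% inhibition) rerun singleton, max 50 uM.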
# Caspase-3 (Homo sapiens) = Caspase-3 (Homo sapiens) (UniProt P42574); test: NVS_ENZ_hCASP3: NovaScreen (NVS) Enzymatic Assay for human Caspase 3 (CASP3) (AID 2283139)
# How it was run: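 Single-concentration screening at 25 uM in duplicate, with concentration-response follow-up to a 50 uM maximum for chemicals passing the threshold. Caspase-3 (human, E. coli-expressed) activity was read as substrate fluorescence after 1 h, with loss of signal relative to DMSO.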
# [3] = biological target: human Beta-secretase (BACE), BACE1 (gene 23621) (UniProt P56817); test: NVS_ENZ_hBACE: NovaScreen (NVS) Enzymatic Assay for human Beta-secretase (BACE) (AID 2283140);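 also: hits are inhibitors that reduce fluorescent substrate signal versus DMSO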
# How it was run: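 SF9-expressed enzyme, cell-free; fluorescent substrate readout after 1 h. Screened at 25 uM single concentration, duplicate; hits retested in concentration series. Activity relative to DMSO baseline, loss-of-signal.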
# [4] = biological target: human Elastase, ELANE (gene 1991) (UniProt P08246); test: NVS_ENZ_hElastase: NovaScreen (NVS) Enzymatic Assay for human Elastase (AID 2283153)
# How it was run: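 Concentration-response to 50 uM max, run singly for chemicals passing a threshold (e.g., 30% inhibition) in a duplicate 25 uM single-point screen. Neutrophil-derived human elastase, absorbance read-out of enzyme activity at 1.5 h; DMSO baseline.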
# [5] = biological target: human AKT serine/threonine Kinase 2 (AKT2), AKT2 (gene 208) (UniProt P31751); test: NVS_ENZ_hAKT2: NovaScreen (NVS) Enzymatic Assay for human AKT serine/threonine Kinase 2 (AKT2) (AID 2283141)
# How it was run: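 Cell-free fluorescence/electrophoretic mobility shift readout of recombinant human AKT2 activity, 1 h after chemical dosing. Duplicate primary screen at 25 uM, then singleton concentration-response up to 50 uM; loss of signal versus DMSO baseline.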
# [6] = biological target: human Acetylcholinesterase (AChE), ACHE (gene 43) (UniProt P22303); test: NVS_ENZ_hAChE: NovaScreen (NVS) Enzymatic Assay for human Acetylcholinesterase (AChE) (AID 2283129)
# How it was run: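 Actives from a duplicate single-point screen (25 uM) were followed up in concentration series. Enzyme activity read by absorbance (colorimetric) 0.33 hour after dosing, cell-free, normalized to DMSO, with loss of signal scored.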
# Caspase-1 (Homo sapiens) = Caspase-1 (Homo sapiens) (UniProt P29466); test: NVS_ENZ_hCASP1: NovaScreen (NVS) Enzymatic Assay for human Caspase 1 (CASP1) (AID 2283132)
# How it was run: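 Compounds were first tested in duplicate at 25 uM, with follow-up concentration series up to 50 uM. The bacterially expressed enzyme was read by fluorescence at 1 h post-dosing. Signal loss versus DMSO baseline indicates reduced enzyme activity.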
# [7] = biological target: human Caspase 2 (CASP2), CASP2 (gene 835) (UniProt P42575); test: NVS_ENZ_hCASP2: NovaScreen (NVS) Enzymatic Assay for human Caspase 2 (CASP2) (AID 2283135)
# How it was run: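 Single-point duplicate testing at 25 uM preceded concentration series topping at 50 uM. Activity of the recombinant E. coli-derived protease was followed by fluorescent substrate cleavage 1 h post-dosing, relative to DMSO.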
# [8] = biological target: human Caspase 4 (CASP4), CASP4 (gene 837) (UniProt P49662); test: NVS_ENZ_hCASP4: NovaScreen (NVS) Enzymatic Assay for human Caspase 4 (CASP4) (AID 2283143)
# How it was run: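 Compounds were first tested in duplicate at 25 uM, and hits were titrated singly to a 50 uM maximum. Recombinant protease from E. coli was read by fluorescence 2 h post-dose, and activity loss was fitted against the DMSO baseline.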
# [9] = biological target: human AMP-activated Protein Kinase, alpha 1 (AMPKa1), PRKAA1 (gene 5562) (UniProt Q13131); test: NVS_ENZ_hAMPKa1: NovaScreen (NVS) Enzymatic Assay for human AMP-activated Protein Kinase, alpha 1 (AMPKa1) (AID 2283130)
# How it was run: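 Compounds were screened in duplicate at 25 uM, and those reaching ~30% inhibition were titrated up to 50 uM. The enzyme was recombinant human AMPKα1, and kinase turnover was read by fluorescence/mobility shift 1 h post-dosing as loss of signal versus DMSO.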
# [10] = biological target: human Casein Kinase 1-delta (CK1D), CSNK1D (gene 1453) (UniProt P48730); test: NVS_ENZ_hCK1D: NovaScreen (NVS) Enzymatic Assay for human Casein Kinase 1-delta (CK1D) (AID 2283148)
# How it was run: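 Recombinant human CK1-delta, cell-free; fluorescent substrate with electrophoretic mobility-shift separation of product, read 1 h after dosing. Single 25 uM duplicate screen, then concentration-response up to 50 uM; loss of signal vs DMSO.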
# [11] = biological target: human AKT serine/threonine Kinase 1 (AKT1), AKT1 (gene 207) (UniProt P31749); test: NVS_ENZ_hAKT1: NovaScreen (NVS) Enzymatic Assay for human AKT serine/threonine Kinase 1 (AKT1) (AID 2283138)
# How it was run: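 Fluorescence and mobility-shift readout of kinase activity, taken 1 h post-dosing in a cell-free format with recombinant protein. Primary screen at 25 uM in duplicate; hits (e.g. 30% inhibition) retested in concentration series topping at 50 uM.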
# [12] = biological target: human Caspase 8 (CASP8), CASP8 (gene 841) (UniProt Q14790); test: NVS_ENZ_hCASP8: NovaScreen (NVS) Enzymatic Assay for human Caspase 8 (CASP8) (AID 2283146)
# How it was run: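 The primary screen tested compounds in duplicate at a single 25 uM concentration, with actives followed up in concentration series. Activity of recombinant (E. coli) protease was measured by fluorescence 1 h post-dose, as signal loss against DMSO.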
# [13] = biological target: human Aurora Kinase A - serine/threonine-protein Kinase 6 (AurA), AURKA (gene 6790) (UniProt O14965); test: NVS_ENZ_hAurA: NovaScreen (NVS) Enzymatic Assay for human Aurora Kinase A - serine/threonine-protein Kinase 6 (AurA) (AID 2283142)
# How it was run: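 Recombinant human AurA activity read by fluorescence after mobility-shift separation of product from substrate; 1 hour incubation. Chemicals first run in duplicate at 25 uM, then concentration series to 50 uM if over threshold; fitted relative to DMSO.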
# CDK2 (gene 1017) = CDK2 (gene 1017) (UniProt P24941); test: NVS_ENZ_hCDK2: NovaScreen (NVS) Enzymatic Assay for human Cyclin-Cependent Kinase 2 (CDK2) (AID 2283144)
# How it was run: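 Compounds screened in duplicate at 25 uM, then in singleton concentration-response to a maximum of 50 uM, against recombinant CDK2; kinase activity read 1 hr after dosing by fluorescence with mobility-shift separation of substrate and product.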
# [14] = biological target: human Colony Stimulating Factor 1 Receptor (CSF1R), CSF1R (gene 1436) (UniProt P07333); test: NVS_ENZ_hCSF1R: NovaScreen (NVS) Enzymatic Assay for human Colony Stimulating Factor 1 Receptor (CSF1R) (AID 2283150)
# How it was run: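 Compounds screened in duplicate at 25 uM, then concentration-response (top 50 uM) for those passing threshold such as 30% inhibition; recombinant CSF1R activity measured 1 h post-dosing via fluorescent substrate/product mobility-shift separation, loss of signal versus DMSO.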
# [15] = biological target: human Epidermal Growth Factor Receptor (EGFR), EGFR (gene 1956) (UniProt P00533); test: NVS_ENZ_hEGFR: NovaScreen (NVS) Enzymatic Assay for human Epidermal Growth Factor Receptor (EGFR) (AID 2283151)
# How it was run: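 Cell-free kinase assay, fluorescence plus electrophoretic mobility shift separating substrate and product, read 1 hour after dosing; loss of signal vs DMSO. Duplicate screen at 25 uM, then concentration-response to 50 uM.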
# human Beta-secretase (BACE), BACE1 (gene 23621), sequence (P56817 whole entry, looked up): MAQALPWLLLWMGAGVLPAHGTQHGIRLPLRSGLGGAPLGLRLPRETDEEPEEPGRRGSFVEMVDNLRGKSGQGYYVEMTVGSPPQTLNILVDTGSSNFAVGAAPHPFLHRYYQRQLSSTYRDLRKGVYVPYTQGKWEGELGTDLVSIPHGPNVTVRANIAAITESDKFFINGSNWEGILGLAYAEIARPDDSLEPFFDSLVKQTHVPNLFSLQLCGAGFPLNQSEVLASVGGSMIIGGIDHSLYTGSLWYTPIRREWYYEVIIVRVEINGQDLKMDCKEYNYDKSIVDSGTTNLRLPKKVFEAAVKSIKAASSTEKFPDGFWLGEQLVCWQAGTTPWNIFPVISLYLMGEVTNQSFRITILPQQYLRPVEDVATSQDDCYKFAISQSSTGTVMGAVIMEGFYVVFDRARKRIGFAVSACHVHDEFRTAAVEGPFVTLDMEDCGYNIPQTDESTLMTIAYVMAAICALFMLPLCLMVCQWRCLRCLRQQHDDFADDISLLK
# human Elastase, ELANE (gene 1991), sequence (P08246 whole entry, looked up): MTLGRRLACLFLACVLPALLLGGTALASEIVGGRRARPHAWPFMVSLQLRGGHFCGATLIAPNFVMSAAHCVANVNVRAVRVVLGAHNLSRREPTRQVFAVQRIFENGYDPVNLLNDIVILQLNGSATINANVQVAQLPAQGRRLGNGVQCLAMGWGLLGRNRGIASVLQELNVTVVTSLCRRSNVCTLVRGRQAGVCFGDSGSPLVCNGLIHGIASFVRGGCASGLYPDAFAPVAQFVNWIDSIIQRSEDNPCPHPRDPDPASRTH
# Caspase-3 (Homo sapiens), sequence (P42574 whole entry, looked up): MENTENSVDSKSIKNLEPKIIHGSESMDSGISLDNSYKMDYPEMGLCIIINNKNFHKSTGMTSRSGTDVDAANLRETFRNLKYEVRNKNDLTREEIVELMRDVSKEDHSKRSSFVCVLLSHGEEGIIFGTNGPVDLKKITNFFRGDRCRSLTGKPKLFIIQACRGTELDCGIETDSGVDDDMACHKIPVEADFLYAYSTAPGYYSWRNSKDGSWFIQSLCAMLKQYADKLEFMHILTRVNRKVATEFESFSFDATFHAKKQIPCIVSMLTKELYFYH
# human Caspase 5 (CASP5), CASP5 (gene 838), sequence (P51878 whole entry, looked up): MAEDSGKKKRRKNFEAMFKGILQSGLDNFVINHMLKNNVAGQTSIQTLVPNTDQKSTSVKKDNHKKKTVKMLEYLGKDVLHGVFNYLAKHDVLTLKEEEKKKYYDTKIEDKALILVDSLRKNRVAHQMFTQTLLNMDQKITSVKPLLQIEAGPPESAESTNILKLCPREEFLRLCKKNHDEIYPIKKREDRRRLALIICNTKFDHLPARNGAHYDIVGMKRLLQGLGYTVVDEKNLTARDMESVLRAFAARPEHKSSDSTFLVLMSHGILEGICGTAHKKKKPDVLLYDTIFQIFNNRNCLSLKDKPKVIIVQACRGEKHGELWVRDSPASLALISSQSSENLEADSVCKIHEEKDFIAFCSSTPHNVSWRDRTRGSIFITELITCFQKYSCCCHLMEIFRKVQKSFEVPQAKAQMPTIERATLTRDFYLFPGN
# human Caspase 4 (CASP4), CASP4 (gene 837), sequence (P49662 whole entry, looked up): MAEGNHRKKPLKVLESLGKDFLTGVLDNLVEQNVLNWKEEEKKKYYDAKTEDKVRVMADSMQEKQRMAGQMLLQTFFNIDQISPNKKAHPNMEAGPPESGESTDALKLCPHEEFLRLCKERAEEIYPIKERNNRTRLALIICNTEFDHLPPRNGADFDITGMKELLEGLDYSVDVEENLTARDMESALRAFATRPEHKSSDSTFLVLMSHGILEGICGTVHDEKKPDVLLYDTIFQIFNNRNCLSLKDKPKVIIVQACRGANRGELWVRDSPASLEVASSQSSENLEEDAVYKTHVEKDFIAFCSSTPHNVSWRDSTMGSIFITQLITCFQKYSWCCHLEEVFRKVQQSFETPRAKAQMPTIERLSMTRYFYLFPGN
# human Acetylcholinesterase (AChE), ACHE (gene 43), sequence (P22303 whole entry, looked up): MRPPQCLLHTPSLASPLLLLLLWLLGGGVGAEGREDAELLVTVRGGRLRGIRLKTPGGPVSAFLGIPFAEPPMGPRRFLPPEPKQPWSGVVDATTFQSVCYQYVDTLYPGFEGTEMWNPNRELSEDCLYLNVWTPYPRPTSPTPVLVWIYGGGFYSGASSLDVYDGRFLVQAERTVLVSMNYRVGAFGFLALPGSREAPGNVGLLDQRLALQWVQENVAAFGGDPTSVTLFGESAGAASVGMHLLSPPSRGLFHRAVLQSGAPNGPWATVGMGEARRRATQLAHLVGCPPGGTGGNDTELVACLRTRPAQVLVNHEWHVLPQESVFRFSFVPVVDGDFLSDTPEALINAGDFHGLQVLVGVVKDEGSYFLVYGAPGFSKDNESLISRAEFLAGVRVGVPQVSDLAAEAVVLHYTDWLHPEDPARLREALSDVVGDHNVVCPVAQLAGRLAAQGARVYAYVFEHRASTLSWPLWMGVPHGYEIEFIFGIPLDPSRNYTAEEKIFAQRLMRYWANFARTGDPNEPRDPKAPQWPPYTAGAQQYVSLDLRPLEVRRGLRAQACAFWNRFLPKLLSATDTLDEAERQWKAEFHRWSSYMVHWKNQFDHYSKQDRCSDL
# human AKT serine/threonine Kinase 1 (AKT1), AKT1 (gene 207), sequence (P31749 whole entry, looked up): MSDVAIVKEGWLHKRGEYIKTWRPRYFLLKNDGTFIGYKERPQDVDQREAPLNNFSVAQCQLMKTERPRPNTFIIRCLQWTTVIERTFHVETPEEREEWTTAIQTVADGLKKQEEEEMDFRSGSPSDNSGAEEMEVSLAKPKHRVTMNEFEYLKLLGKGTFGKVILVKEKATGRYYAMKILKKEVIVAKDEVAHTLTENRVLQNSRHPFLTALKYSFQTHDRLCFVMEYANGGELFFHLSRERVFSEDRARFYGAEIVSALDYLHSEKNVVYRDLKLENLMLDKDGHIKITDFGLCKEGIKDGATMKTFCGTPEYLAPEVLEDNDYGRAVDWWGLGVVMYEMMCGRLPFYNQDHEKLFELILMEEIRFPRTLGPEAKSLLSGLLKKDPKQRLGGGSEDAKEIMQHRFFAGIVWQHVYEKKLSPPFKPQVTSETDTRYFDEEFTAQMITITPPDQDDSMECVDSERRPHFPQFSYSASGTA
# human AKT serine/threonine Kinase 2 (AKT2), AKT2 (gene 208), sequence (P31751 whole entry, looked up): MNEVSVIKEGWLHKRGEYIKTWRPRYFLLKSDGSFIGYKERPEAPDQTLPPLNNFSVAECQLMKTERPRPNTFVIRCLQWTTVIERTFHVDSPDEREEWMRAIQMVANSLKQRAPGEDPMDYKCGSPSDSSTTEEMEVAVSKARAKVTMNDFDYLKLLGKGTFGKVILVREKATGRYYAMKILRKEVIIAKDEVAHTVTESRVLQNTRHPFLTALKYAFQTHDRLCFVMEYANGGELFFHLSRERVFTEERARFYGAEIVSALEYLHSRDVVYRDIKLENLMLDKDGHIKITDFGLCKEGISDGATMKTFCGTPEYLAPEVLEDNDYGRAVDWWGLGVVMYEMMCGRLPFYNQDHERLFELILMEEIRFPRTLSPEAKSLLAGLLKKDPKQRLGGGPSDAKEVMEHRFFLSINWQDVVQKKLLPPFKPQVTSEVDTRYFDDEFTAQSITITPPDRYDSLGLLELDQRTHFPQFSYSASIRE
# human Caspase 8 (CASP8), CASP8 (gene 841), sequence (Q14790 whole entry, looked up): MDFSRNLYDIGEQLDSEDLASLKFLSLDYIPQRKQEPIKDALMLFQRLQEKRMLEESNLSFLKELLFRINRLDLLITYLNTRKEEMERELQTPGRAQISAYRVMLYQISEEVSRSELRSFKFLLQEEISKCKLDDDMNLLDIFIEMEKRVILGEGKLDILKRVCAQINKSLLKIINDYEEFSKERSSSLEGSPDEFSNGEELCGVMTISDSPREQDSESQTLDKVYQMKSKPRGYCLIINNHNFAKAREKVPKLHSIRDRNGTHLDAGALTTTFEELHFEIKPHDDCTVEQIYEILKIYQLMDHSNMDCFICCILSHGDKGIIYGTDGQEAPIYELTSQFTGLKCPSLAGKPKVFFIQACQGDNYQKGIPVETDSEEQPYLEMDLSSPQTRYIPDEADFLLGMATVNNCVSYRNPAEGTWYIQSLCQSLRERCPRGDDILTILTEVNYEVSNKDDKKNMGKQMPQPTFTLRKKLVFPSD
# human Caspase 2 (CASP2), CASP2 (gene 835), sequence (P42575 whole entry, looked up): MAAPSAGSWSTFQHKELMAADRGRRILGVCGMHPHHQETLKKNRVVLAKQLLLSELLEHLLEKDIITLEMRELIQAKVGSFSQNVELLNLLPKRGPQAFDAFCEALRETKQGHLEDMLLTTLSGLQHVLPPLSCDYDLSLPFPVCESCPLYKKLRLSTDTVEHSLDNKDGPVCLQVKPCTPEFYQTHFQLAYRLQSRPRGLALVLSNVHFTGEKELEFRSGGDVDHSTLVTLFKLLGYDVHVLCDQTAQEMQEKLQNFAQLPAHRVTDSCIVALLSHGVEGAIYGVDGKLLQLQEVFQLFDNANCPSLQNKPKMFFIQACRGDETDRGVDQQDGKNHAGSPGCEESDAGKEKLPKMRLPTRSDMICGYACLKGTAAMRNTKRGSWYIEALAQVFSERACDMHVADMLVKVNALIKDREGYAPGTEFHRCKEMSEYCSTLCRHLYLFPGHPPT
# human Aurora Kinase A - serine/threonine-protein Kinase 6 (AurA), AURKA (gene 6790), sequence (O14965 whole entry, looked up): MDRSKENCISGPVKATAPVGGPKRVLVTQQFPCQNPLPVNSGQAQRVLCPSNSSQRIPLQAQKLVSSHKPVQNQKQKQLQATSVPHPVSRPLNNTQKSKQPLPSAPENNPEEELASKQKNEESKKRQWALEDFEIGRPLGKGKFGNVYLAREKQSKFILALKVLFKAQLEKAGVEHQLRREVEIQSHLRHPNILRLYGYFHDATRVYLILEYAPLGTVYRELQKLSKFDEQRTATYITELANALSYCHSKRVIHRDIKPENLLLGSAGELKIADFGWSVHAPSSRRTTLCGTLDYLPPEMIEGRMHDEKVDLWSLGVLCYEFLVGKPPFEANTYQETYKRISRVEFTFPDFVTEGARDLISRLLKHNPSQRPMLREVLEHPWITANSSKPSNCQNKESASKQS
structure (smiles),measurement,setting,value
Nc1ccc(Cl)cc1N,outcome,[1],inactive
same,outcome,[2],inactive
same,AC50,Caspase-3 (Homo sapiens),4.4 µM (active)
same,AC50,[3],2.52 µM (active)
same,outcome,[4],inactive
CCCCCCCCCCCCCN1CC(C)OC(C)C1 (stereo unspecified),outcome,[4],inactive
O=C(O)C1C2CCC(O2)C1C(=O)O (stereo unspecified),outcome,[5],inactive
CN(C)C(=O)Nc1ccc(Cl)cc1,outcome,[5],inactive
Cc1ccc(N=C=O)cc1N=C=O,AC50,[6],8.65 µM (active)
same,AC50,Caspase-1 (Homo sapiens),25 µM (active)
same,outcome,[7],inactive
same,outcome,[2],inactive
same,AC50,[3],8.64 µM (active)
same,outcome,[5],inactive
same,AC50,[8],13.7 µM (active)
same,AC50,[4],8.38 µM (active)
c1ccc2c(c1)-c1cccc3cccc-2c13,AC50,[3],1.18 µM (active)
O=C(Oc1ccc(Br)cc1)N1CCN2CCC1CC2,outcome,[9],inactive
CCCCCOC(=O)c1ccccc1C(=O)OCCCCC,outcome,[6],inactive
same,AC50,[3],11.5 µM (active)
same,outcome,[4],inactive
C[N+](C)(C)CC1CO1 (stereo unspecified),outcome,[5],inactive
CCCCCCCCOC(=O)c1ccc(C(=O)OCCCCCCCC)c(C(=O)OCCCCCCCC)c1,outcome,[6],inactive
same,outcome,[7],inactive
same,outcome,Caspase-3 (Homo sapiens),inactive
same,AC50,[3],11.2 µM (active)
same,AC50,[4],37.9 µM (active)
CC(C)(O)c1cnn2c(-c3ccc(F)c(-c4c(F)cccc4C#N)c3)cnc2n1,AC50,[3],5.34 µM (active)
same,outcome,[10],inactive
Clc1ccc(Cl)c(Cl)c1,outcome,[11],inactive
same,outcome,[12],inactive
COc1cc(C=O)cc2c1[C@H](COC(N)=O)[C@]1(OC(C)=O)ON2C[C@H]2[C@@H]1N2C(C)=O,outcome,[13],inactive
same,outcome,CDK2 (gene 1017),inactive
same,outcome,[14],inactive
same,AC50,[4],5.75 µM (active)
CCC[CH2][Sn]([Cl])([CH2]CCC)[CH2]CCC,outcome,[6],inactive
same,AC50,[3],4.02 µM (active)
same,outcome,[5],inactive
c1ccc(C2CO2)cc1 (stereo unspecified),outcome,[2],inactive
Oc1ccccc1Cl,outcome,[9],inactive
CC(C)N(Cc1ccccc1)C(=O)C(C)(C)C,outcome,[11],inactive
Cc1cccc(N)c1N,outcome,[2],inactive
same,outcome,[8],inactive
c1ccc(NNc2ccccc2)cc1,outcome,[11],inactive
same,outcome,[5],inactive
same,outcome,[8],inactive
COC(=O)c1ccccc1N,AC50,[12],11.1 µM (active)
Cc1ccc(N)c(N)c1,outcome,[3],inactive
same,outcome,[5],inactive
O=C1CCCO1,outcome,[5],inactive
ClCCOCCCl,outcome,[13],inactive
same,outcome,[15],inactive
CCCSC(=O)N(CCC)CCC,outcome,Caspase-3 (Homo sapiens),inactive
O=P(OCCCl)(OCCCl)OCCCl,outcome,[11],inactive
same,outcome,[5],inactive
CN(C)[C@@H]1C(=O)C(C(N)=O)=C(O)[C@@]2(O)C(=O)C3=C(O)c4c(O)cccc4[C@@](C)(O)[C@H]3C[C@@H]12,outcome,Caspase-1 (Homo sapiens),inactive
same,AC50,[2],10.9 µM (active)
same,outcome,[3],inactive
same,AC50,[4],18.5 µM (active)
O=[N+]([O-])c1ccc(Oc2ccc(Cl)cc2Cl)cc1,outcome,[3],inactive
same,outcome,[4],inactive

# — PubChem BioAssay (EPA / NIEHS)
